# Inconclusive results are not listed. Where a structure was tested more than once in an assay, its records may differ in their call. Active and inactive are the calls of the source. How the source made its calls: active means hit-call score of the fitted dose curve at least 0.9, where 1 is the maximum; inconclusive means response in the unintended direction; inactive means score below 0.9.
# Molecular target: human AKT serine/threonine Kinase 1 (AKT1), AKT1 (gene 207) (UniProt P31749)
# Assay: NVS_ENZ_hAKT1: NovaScreen (NVS) Enzymatic Assay for human AKT serine/threonine Kinase 1 (AKT1) (AID 2283138)
# Method: NVS_ENZ_hAKT1 is a biochemical, single-readout assay that uses extracted gene-proteins in a cell-free assay. Measurements were taken 1 hour after chemical dosing in a 384-well plate.NVS_ENZ_hAKT1 is one of one assay component(s) measured or calculated from the NVS_ENZ_hAKT1 assay. It is designed to make measurements of enzyme activity, a form of enzyme reporter, as detected with fluorescence intensity signals by Fluorescence and electrophoretic mobility shift technology.Data from the assay component NVS_ENZ_hAKT1 was analyzed into 1 assay endpoint. This assay endpoint, NVS_ENZ_hAKT1, was analyzed in the positive analysis fitting direction relative to DMSO as the negative control and baseline of activity. Using a type of enzyme reporter, loss-of-signal activity can be used to understand changes in the enzymatic activity as they relate to the gene AKT1. Furthermore, this assay endpoint can be referred to as a primary readout, because this assay has produced multiple assay endpoints where this one serves a enzymatic activity function. To generalize the intended target to other relatable targets, this assay endpoint is annotated to the kinase intended target family, where the subfamily is serine/threonine kinase.
# Binding assays used specific radioligands (tritiated, iodinated) with non-radioactive competitive displacement ligands in agonist or antagonist protocols (as indicated) and various reference compounds and inhibitors to titrate specific binding to receptors and transporters. Most enzyme assays (CYPs, kinases, phosphatases, proteases, HDACs) used recombinant protein and specific substrates (fluorescence mostly, some colorimetric and radioactive) and inhibitors, followed by a biochemical separation of substrate and product. All assays for the biochemical HTS were initially run in duplicate at a single concentration (10 uM for CYP450 assays and 25 uM for all others). Assay-chemical combinations meeting a pre-defined threshold (e.g., 30% inhibition and other criteria defined below) were then run in singleton concentration-response format with maximum concentration of 20 uM for CYPs and 50 uM for all others. Each assay was run with positive and negative controls, and concurrent controls on every plate. The follow-up (secondary) screen tested active chemical-pairs in concentration series, as well as a few additional assays not tested in the primary screen, some selected negative inactives, and several cases re-run in the concentration series for confirmatory purposes.
# human AKT serine/threonine Kinase 1 (AKT1), AKT1 (gene 207), sequence (P31749 whole entry, looked up): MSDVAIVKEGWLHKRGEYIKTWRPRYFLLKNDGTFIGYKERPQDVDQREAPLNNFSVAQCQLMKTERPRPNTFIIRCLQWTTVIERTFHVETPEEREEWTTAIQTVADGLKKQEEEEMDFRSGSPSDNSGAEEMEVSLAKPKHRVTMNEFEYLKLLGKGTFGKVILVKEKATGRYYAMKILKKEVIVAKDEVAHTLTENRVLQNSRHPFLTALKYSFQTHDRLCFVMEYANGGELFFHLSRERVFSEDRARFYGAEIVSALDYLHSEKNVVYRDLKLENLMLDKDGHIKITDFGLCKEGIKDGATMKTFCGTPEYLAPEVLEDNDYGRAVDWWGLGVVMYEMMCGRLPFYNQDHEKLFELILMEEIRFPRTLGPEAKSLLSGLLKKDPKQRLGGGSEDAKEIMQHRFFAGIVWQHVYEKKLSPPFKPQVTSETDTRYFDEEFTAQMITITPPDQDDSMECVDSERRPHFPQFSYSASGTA
SMILES,outcome,AC50
CC1COC(Cn2cncn2)(c2ccc(Oc3ccc(Cl)cc3)cc2Cl)O1 (stereo unspecified),inactive,
CCCCOC(=O)c1ccccc1C(=O)OCCCC,inactive,
CO/C=C(/C(=O)OC)c1ccccc1Oc1cc(Oc2ccccc2C#N)ncn1,inactive,14.7 µM (active)
N#Cc1cc(Br)c(O)c(Br)c1,inactive,
CCCCNC(=O)n1c(NC(=O)OC)nc2ccccc21,inactive,
CCOP(=S)(OCC)SCn1c(=O)oc2cc(Cl)ccc21,inactive,
CON(C)C(=O)Nc1ccc(Cl)c(Cl)c1,inactive,
Cc1ccc(-c2c(Cl)nc(C#N)n2S(=O)(=O)N(C)C)cc1,inactive,
CCCN(CCC)c1c([N+](=O)[O-])cc(S(N)(=O)=O)cc1[N+](=O)[O-],inactive,
Oc1ccccc1-c1ccccc1,inactive,

# Reference: PubChem BioAssay (EPA / NIEHS)
